The whole screen tested about 2,400 compounds, of which about 950 (40%) were called active.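 How the source made its calls: active means thallium flux ratio, averaged over three wells, more than 5 SD below the buffer control mean; inactive means the rest.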 Only a sample is shown.
Experiment: nonspecific thallium influx blockers, KCNK3-free cells – cell-based, non-induced KCNK3 line, FluxOR thallium, triplicate, counter-screen for KCNK3 inhibitor project, primary screen (AID 651747);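 further: host cells are CHO cells without KCNK3 induction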;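 on thallium flux ratio (lower = more inhibition): ratio is peak minus trough fluorescence over baseline then normalized to buffer controls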
Conditions: non-induced KCNK3 parental cells, at 10 µM; outcome: FluxOR thallium flux; thallium flux ratio (lower = more inhibition): stronger effect = lower value

Structure (SMILES)	thallium flux ratio (lower = more inhibition)
O=C(Nc1ccccc1)O/N=C1\CCCCC1c1ccc([N+](=O)[O-])cc1[N+](=O)[O-] (stereo not given)	inactive
CCc1cc(C(c2ccccc2OC)N2CCOCC2)c(NC(=O)c2ccccc2)s1 (stereo not given)	inactive
COc1cccc(CNc2nc(C(F)(F)F)nc3ccccc23)c1	0.111 (active)
CCC(C)(C)n1nnnc1C(c1cccs1)N1CCN(c2nc3ccccc3s2)CC1 (stereo not given)	0.156 (active)
Cc1cc(NC(=O)Nc2ccc(Cl)cc2)n(-c2ccccc2)n1	inactive
COc1ccc(Nc2ncnc3sc(-c4ccccc4)cc23)c(OC)c1	0.124 (active)
COc1ccccc1C(c1nnnn1C(C)(C)C)N1CCN(Cc2ccccc2)CC1 (stereo not given)	inactive
Cc1ccc(NC(=O)c2cc([N+](=O)[O-])ccc2Cl)c(O)c1	inactive
Oc1ccc(/C=N/Nc2nc(-c3ccccc3F)nc3ccccc23)c(O)c1	0.143 (active)
Cc1cccc2cc(CN(Cc3nnnn3Cc3ccccc3)C3CCCC3)c(=O)[nH]c12	0.139 (active)
CC[n+]1cc(C)ccc1/C=C/c1ccc(N(C)C)cc1	0.106 (active)
O=C(N/N=C/c1sc(N2CCCCC2)nc1-c1cccs1)c1cccnc1	0.155 (active)
CC(C)c1cc(C(=O)N/N=C/c2ccoc2)c(O)c(C(C)C)c1	0.147 (active)
Cc1cccc(-c2nc3ccc(C(=O)NCCN4CCN(C)CC4)cc3nc2-c2cccc(C)c2)c1	0.106 (active)
COc1ccccc1NC(=O)CSc1nc2sc(C)c(C)c2c(=O)n1Cc1ccco1	inactive
Cc1cccc(C)c1N1CCN(S(=O)(=O)N2CCCCC2)CC1	0.156 (active)
COc1ccc(CCNC(=O)c2ccccc2OCc2ccccc2)cc1	0.153 (active)
CCOc1ccccc1Oc1cn[nH]c1-c1ccc(OC)cc1O	inactive
CCCc1cc(C(=O)N2CCCC(CO)(CCCc3ccccc3)C2)n(C)n1 (stereo not given)	0.152 (active)
COc1ccc2c(c1)C(c1cccs1)=NNC(c1cccnc1)=N2	inactive
O=C(Nc1cccc(S(=O)(=O)Nc2ccc(Cl)cc2)c1)c1ccc2c(c1)OCCO2	0.136 (active)
CC(=O)Nc1cccc(OCC(=O)/C=C2\N(C)c3ccccc3C2(C)C)c1	inactive
N#Cc1nc(Cc2cccc3ccccc23)oc1NCc1ccc2c(c1)OCO2	0.152 (active)

Structure (SMILES)	thallium flux ratio (lower = more inhibition)
CC(C(=O)NCC1CCCCC1)N(C)Cc1cccc(Cl)c1 (stereo not given)	inactive
O=C(Nc1ccccc1N1CCCC1)c1ccc2ccccc2c1	0.131 (active)
Cc1cc(OCCCCOc2ccc(C#N)cc2)ccc1[N+](=O)[O-]	inactive
COc1cc(/C=C(\C#N)c2nc3ccccc3[nH]2)ccc1O	0.0933 (active)
CCCC(=O)Nc1ccc(Cl)c(NC(=O)c2ccc(Br)o2)c1	inactive
COc1ccc([N+](=O)[O-])cc1-c1nc2ccccc2nc1-c1ccccc1	0.129 (active)
Cc1nonc1C1CCCN1C(=O)c1cc(COc2cccc(C(F)(F)F)c2)on1 (stereo not given)	inactive
N#Cc1ccc(S(=O)(=O)NCC(=O)OCC(=O)NCCc2ccccc2)cc1	inactive
COC(=O)C1=C(C)N(C(C)c2ccccc2)C(=O)/C1=C\c1ccco1 (stereo not given)	0.158 (active)
COc1ccc(Cl)cc1NC(=O)C(C)N1CCc2ccccc21 (stereo not given)	inactive
COC(=O)c1ccc(COC(=O)C2CCN(S(=O)(=O)c3c(Cl)cccc3Cl)CC2)o1	inactive
CC(Sc1nc2ccccc2c(=O)n1Cc1ccco1)C(=O)c1ccccc1 (stereo not given)	inactive
COc1ccc(-c2nc(CCNC(=O)c3ccc(Br)o3)cs2)cc1	inactive
CN1CCc2ccccc2C1Cc1ccccc1NC(=O)c1sc2ccccc2c1Cl (stereo not given)	0.143 (active)
O=C(NCCc1c[nH]c2ccccc12)c1cccc(Br)c1	0.159 (active)
O=C(Nc1cccc(Cl)c1)Nc1ccccc1NS(=O)(=O)c1cccs1	0.131 (active)
O=C(CNCCC1=CCCCC1)Nc1ccccc1N1CCCCCC1	inactive
O=C(CC1NCCc2ccccc21)Nc1cccc(Cl)c1 (stereo not given)	inactive
COc1cccc(COc2ccc(N(C)S(=O)(=O)c3ccccc3)cc2)c1	0.109 (active)
CCn1ncc(Br)c1C(=O)Nc1cc(C)ccc1F	inactive
CCc1ccc2nc3sc(C(=O)Nc4nnc(CC)s4)c(N)c3cc2c1	0.108 (active)
CC(NCc1cccs1)C(=O)Nc1cc(Cl)cc(Cl)c1 (stereo not given)	inactive
N#Cc1cccc(NC(=O)COC(=O)c2ccccc2C(=O)c2ccc(Cl)c([N+](=O)[O-])c2)c1	0.153 (active)

Structure (SMILES)	thallium flux ratio (lower = more inhibition)
COc1ccc(C2Nc3ccccc3C(=O)N2Cc2ccccc2)cc1Cn1nnc2ccccc21 (stereo not given)	0.144 (active)
COCCNc1cc(-c2ccccc2)nc2cc(-c3cccc(F)c3)nn12	0.13 (active)
FC(F)(F)c1cc(-c2ccco2)nc(NCc2ccc(Cl)cc2)n1	0.148 (active)
COc1ccc(C(C)=O)cc1COc1ccc(Cl)c(C)c1	0.158 (active)
CC(=O)c1ccccc1OCc1ccc(C(=O)c2ccccc2)cc1	0.103 (active)
Cc1nc(N2CCOCC2)c2c(C)c(C(=O)Nc3ccc(C(F)(F)F)cc3)sc2n1	0.152 (active)
CCc1nc(SCC(=O)NNC(=O)c2ccc(C)cc2)c2ccccc2n1	inactive
CCCCCCCCCCCCN1C(=O)CSC1c1cccnc1 (stereo not given)	0.148 (active)
C=CCN(N=Nc1cccc([N+](=O)[O-])c1)c1cccc([N+](=O)[O-])c1	inactive
Cc1cccc(NC(=O)c2sc3nc4c(c(-c5ccco5)c3c2N)CCC4)c1	inactive
Clc1cccc(-c2nc(NCC3CCCO3)c3ccccc3n2)c1 (stereo not given)	0.129 (active)
CCCOc1ccc2c3c(c(=O)oc2c1OCCC)CCC3	0.158 (active)
CC(=O)N(C1=C(Cl)C(=O)c2ccccc2C1=O)c1ccc(C(=O)O)cc1	0.11 (active)
O=C(N/N=C/c1cccc(OCc2ccccc2)c1)c1ccc(Br)o1	inactive
S=C(Nc1cccc(Br)c1)N1CCn2cccc2C1c1cccnc1 (stereo not given)	inactive
FC(F)(F)c1cccc(-c2cc3ccccc3nc2N2CCCC2)c1	0.127 (active)
C=CCN(C(=O)c1cc(C)cc(C)c1)C1(C(=O)Nc2ccccc2)CCN(C(C)C)CC1	inactive
Cc1ccc(NC(=O)COC(=O)CNC(=O)c2ccc(Cl)cc2Cl)cc1S(=O)(=O)N1CCOCC1	inactive
CCCCC(=O)Nc1ccccc1N1CCN(c2ccc(F)cc2)CC1	inactive
COc1cccc(C(=O)NCCSc2ccc(Br)cc2)c1	inactive
COc1cc(Cl)c(S(=O)(=O)N2CCN(Cc3ccc4c(c3)OCO4)CC2)cc1Cl	inactive
C=CCc1cc(S(=O)(=O)c2ccc(O)c(CC=C)c2)ccc1O	0.155 (active)
CSc1cccc(NC(=S)N(C(C)C)C(C)c2ccccn2)c1 (stereo not given)	inactive

Structure (SMILES)	thallium flux ratio (lower = more inhibition)
COc1ccccc1N1CCN(/N=C\C(Br)=C\c2ccccc2)CC1	inactive
CSCc1cc(N(C)C)nc(SCc2ccc(Cl)cc2Cl)n1	0.15 (active)
Cc1nc2ccccc2cc1OCc1ccc(F)cc1	inactive
c1ccc2c(NC3C4CC5CC(C4)CC3C5)nc(N3CCOCC3)nc2c1 (stereo not given)	0.151 (active)
c1ccc(C(c2ccccc2)N2CCN(Cc3nnnn3C3CCCCC3)CC2)cc1	0.129 (active)
CSc1nnc2c(n1)OC(c1ccsc1)N(C(C)=O)c1ccccc1-2 (stereo not given)	inactive
Cc1nc(N2CCN(c3ccccn3)CC2)c2c(C)c(C(=O)Nc3ccc(F)c(Cl)c3)sc2n1	inactive
Cc1cccc(C(=O)Nc2ccccc2N2CCN(c3ccc(F)cc3)CC2)c1	0.151 (active)
Cc1cccc(N(Cc2ccccc2)C(=O)c2ccccc2F)c1	inactive
COc1ccc(CN(C)C(=O)c2cc(-c3ccc(C)cc3C)nc3ccccc23)c(OC)c1OC	0.111 (active)
CN(CCC(=O)Nc1cc(S(=O)(=O)N(C)C)ccc1Cl)CC(=O)Nc1ccc(F)cc1	0.159 (active)
Cc1cc(C)c(C#N)c(SCc2ccc3c(c2)OCO3)n1	0.115 (active)
FC(F)(F)c1cccc(NC(=S)Nc2cccc(Cl)c2)c1	0.128 (active)
CS/C(=C\C(=O)c1ccco1)Nc1ccccc1Cl	0.154 (active)
CC(Oc1cccc(NC(=O)c2cccs2)c1)C(=O)c1ccccc1 (stereo not given)	inactive
CCN(CC)CCN(C(=O)c1cc(Cl)sc1Cl)c1nc2cc3c(cc2s1)OCO3	0.143 (active)
COc1cc(C(=O)Nc2oc(-c3ccccc3)c(-c3ccccc3)c2C#N)cc(OC)c1OC	inactive
O=C(c1cc(-c2ccc(O)cc2)on1)N1CCCc2ccccc21	inactive
COc1ccc(S(=O)(=O)NCCCCOc2ccc(Cl)cc2)cc1	0.135 (active)
O=C1c2ccccc2C2=Nc3ccccc3SC(c3ccccc3F)C12 (stereo not given)	0.125 (active)
COc1cccc(/C=N/Nc2cc(C)nc(-c3ccccc3O)n2)c1O	0.109 (active)
CC(=O)N1CCCc2cc(S(=O)(=O)N3CCCC(C(=O)N4CCN(c5cccc(Cl)c5)CC4)C3)ccc21 (stereo not given)	inactive
Cc1cccc2c1-c1sc(C(=O)NCCCN3CCc4ccccc4C3)cc1CO2	inactive

Structure (SMILES)	thallium flux ratio (lower = more inhibition)
O=C(Oc1ccc(Br)cc1C(=S)N1CCOCC1)c1cccc([N+](=O)[O-])c1	inactive
Cc1ccc(S(=O)(=O)NCc2cn3ccsc3n2)c(C)c1	inactive
Cc1c(C(=O)N2CCCc3ccccc32)sc2nc(-c3ccccc3)cn12	inactive
O=C(NCCc1ccccc1)c1ccc2c(c1)N(Cc1ccccc1)CCS2	0.16 (active)
COc1cccc(CN(C)CC(O)COC(c2ccccc2)c2ccccc2C)c1 (stereo not given)	0.146 (active)
[O-][n+]1ccc(OCc2ccccc2)cc1	inactive
CC(C)CCNC(=O)C(C)N(C(=O)Cn1nnc(-c2ccc(F)cc2)n1)C1CCCC1 (stereo not given)	inactive
CC(C)c1ccccc1OCC(O)CN(CC(O)COc1cccc2ccccc12)C(C)C (stereo not given)	inactive
N/C(Cc1ccc([N+](=O)[O-])cc1)=N\OC(=O)COc1ccc2ccccc2c1	inactive
CCCCCCCCCCOC(=O)Cn1c(COc2cccc(OC)c2)[n+](C)c2ccccc21	inactive
C=CCSc1nnc(N2C(=O)C(O)=C(C(=O)c3ccco3)C2c2ccc(F)cc2)s1 (stereo not given)	0.101 (active)
O=C(Nn1c(SCc2ccc([N+](=O)[O-])cc2)nc2ccccc2c1=O)c1ccc(F)cc1	0.136 (active)
COc1ccc(CC(=O)Nc2nc(-c3ccc(F)c(F)c3)cs2)cc1OC	0.102 (active)
Cc1nc(N2CCN(c3ccccn3)CC2)c2c(C)c(C(=O)Nc3ccc(F)cc3)sc2n1	inactive
Cc1ccc(NC(=S)N2CCCC(c3ccccc3)=N2)cc1	inactive
COC(=O)c1cc(NC2c3ccccc3C(=O)N2c2ccc(Cl)cn2)cc(C(=O)OC)c1 (stereo not given)	inactive
O=C(Cn1cc(C(=O)c2cccs2)c2ccccc21)NCc1cccs1	inactive
Cc1cc(C)c(S(=O)(=O)c2ccccc2)c(OC(=O)c2c(F)cccc2Cl)n1	inactive
COc1cccc(NC(=S)N(CCc2c(C)[nH]c3ccccc23)Cc2ccco2)c1	0.153 (active)
C=CCSc1nsc(NC(=O)Nc2cccc(C(C)=O)c2)n1	inactive
CCOc1ccc(C2c3[nH]c4ccccc4c3CCN2Cc2cccn2-c2ncccn2)cc1 (stereo not given)	inactive
O=C(CSc1nc(Nc2ccccc2)nc(N2CCOCC2)n1)Nc1cc(Cl)ccc1O	0.137 (active)
CSc1nccc(NC(=O)c2ccc(C(C)(C)C)cc2)n1	inactive

— PubChem BioAssay AID651747 (Johns Hopkins Ion Channel Center, 2012)
